Four compounds from PubChem BioAssay can be followed below.

Inconclusive results are not listed. Activity calls are given as the source filed them. Unless noted, the rule behind the calls is not given here.

A short description of test [1]: rapamycin-like changes in RPL19A-GFP expression – cell-based, S. cerevisiae, multiplex flow cytometry, primary screen (AID 1862; in the data active = percent of DMSO control GFP below about 86%;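 note: lower values mimic rapamycin by blocking the RPL19A rise seen in DMSO cells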). The following applies: S. cerevisiae RPL19A-GFP strain, flow cytometry fluorescence, 3 h; at 10 µM; stronger effect = lower value. On the technique in general: Flow cytometry measures light scatter and fluorescence of single cells or particles in a stream.

Test [2] can be described thus: TOR pathway GLN3 branch reporter MEP2-GFP changes – S. cerevisiae, multiplex flow cytometry, primary screen (AID 1867;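 active = GFP response, as percent of the DMSO control, above the screen-wide mean plus 3 SD, about 139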;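 note: median GFP channel fluorescence of barcode-gated MEP2-GFP cells measured by flow cytometry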). Conditions: S. cerevisiae MEP2-GFP strain, 3 h, at 10 µM, stronger effect = higher value.
Test [3] is described as follows: TOR pathway RTG branch CIT2 reporter changes – S. cerevisiae, GFP fusion, multiplex flow cytometry, primary screen (AID 1870;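 active = percent response above a set limit, the screen-wide mean plus 3 SD, cut at about 130% in these data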;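 note: barcoded CIT2-GFP strain pooled with four other GFP strains with rapamycin as positive control; median GFP fluorescence per well over plate mean of DMSO wells so 100% = DMSO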). Conditions: S. cerevisiae CIT2-GFP expression, 3 h, at 10 µM, stronger effect = higher value.
Test [4] in a line: TOR pathway LAP4-GFP level changes – S. cerevisiae, multiplex flow cytometry, primary screen (AID 1873;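 active = GFP signal, as percent of the solvent control, above the screen mean plus 3 SD, about 149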). The following applies: S. cerevisiae LAP4-GFP expression, 3 h, at 10 µM, stronger effect = higher value.
Test [5] is described as follows: yeast AGP1-GFP level changes, GLN3 branch – cell-based, multiplex flow cytometry, S. cerevisiae, primary screen (AID 1887;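 active = GFP signal above the screen-wide mean plus 3 SD, that is over about 124.5% of the solvent control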;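 note: AGP1-GFP fusion strain of S. cerevisiae within a five-strain barcoded multiplex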). Conditions: 3 h, at 10 µM, stronger effect = higher value.
A short description of test [6]: reduced mouse 2C T cell binding to pMHC/ICAM-1 vesicles – MLPCN validation set, flow cytometry, LFA-1/ICAM-1 modulator project, pilot screen (AID 2523;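 active = response below a set limit, under 55% cells CD8-positive and vesicle-bound, and CD8 cells' 90th-percentile brightness under 279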;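 for vesicle binding response: mean PE anti-B7-1 fluorescence of CD8+ cells relative to row control; 100% = QL9-loaded vesicles with DMSO vehicle in the same plate row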). The following applies: 2C mouse CD8+ T cells, at 7 µM, stronger effect = lower value; double positive events: measured here: CD8+/vesicle+ event percentage.
Test [7] deals with Integrin beta-1 (Homo sapiens) + Integrin alpha-4 (Homo sapiens) (UniProt P13612+P05556). Kind of test: alpha4beta1 integrin LIBS antibody binding reduction – U937 cells, HUTS-21 mAb, flow cytometry, validation set, VLA-4 allosteric modulator project, pilot screen (AID 2674;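 active = inhibition above 50%, about 3 SD of the validation set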;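 note: antibody binding induced by the VLA-4 ligand LDV present at three times its Kd; 0% = LDV ligand with antibody and no compound and 100% = antibody without LDV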). Conditions: HUTS-21 LIBS mAb binding, at 6.7 µM, stronger effect = higher value.
Test [8] is described as follows: calorie-restriction mimetic ROS inhibitors, yeast – validation compound set, pilot screen (AID 2706;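 active = superoxide response below 65% of plate, a cut near 3 SD across the whole screen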;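 note: yeast exposed to compound for one week at 30 degrees C before staining; 100% = mean of all compound wells on the same plate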). The following applies: S. cerevisiae aging, superoxide DHE fluorescence; at 10 µM; stronger effect = lower value.
Test [9] addresses Beta-adrenergic receptor kinase 1 (Homo sapiens) (UniProt P25098). The test can be described thus: GRK2 binders displacing RNA aptamer, biochemical, validation, human GRK2, bead flow cytometry (AID 488806;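 active = aptamer binding inhibition above 30%, about 3 SD of noise from non-fluorescent compounds; inactive = inhibition at or below 30%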). Conditions: bead-bound GRK2, FAM-aptamer displacement, at 10 µM, stronger effect = higher value.
The target in test [10] is Beta-2 adrenergic receptor (Homo sapiens) (UniProt P07550). The test can be described thus: agonist-induced loss of surface beta2AR – cell-based, FAP fluorogen, flow cytometry, validation set, pilot screen (AID 504459;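 active = percent response above 42, roughly 3 SD of non-fluorescent test compounds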;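 note: agonist-driven loss of surface beta2AR via internalization measured by FAP dye flow cytometry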). Conditions: Am2.2-beta2AR cells, at 10 µM, stronger effect = higher value.
Test [11] has as its target AP-2 complex subunit beta (Homo sapiens) (UniProt P63010). Kind of test: beta-arrestin/AP2 interaction blockers – biochemical, validation set, GST-AP2 beads, flow cytometry, pilot screen (AID 504541;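 active = inhibition above 54%, about 3 SD of non-fluorescent compounds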;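 note: AP2 carries R879A mutation and is captured from E. coli lysate; bead-bound FITC arrestin peptide fluorescence measuring arrestin peptide binding to AP2; 0% = DMSO wells and 100% = excess unlabeled arrestin peptide control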). Conditions: FITC arrestin peptide, at 10 µM, stronger effect = higher value.
Test [12] can be described thus: cytosolic pH regulators acting via V-ATPase – S. cerevisiae, pHLuorin, HTS validation (AID 504600; in the data active = response above about 15%;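 note: plate controls were DMSO for no effect and reference compound for full effect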). Conditions: V-ATPase proton transport, at 10 µM, stronger effect = higher value.
For test [13], the system named is anti-desmoglein-3 scFv antibody binding to human DSG3. The test can be described thus: blockers of pathogenic pemphigus antibody–desmoglein-3 binding – biochemical, validation compound set, bead-based, flow cytometry, pilot screen (AID 588368;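 active = binding below the plate cutoff, the plate median minus 3 SD, with a reading above zero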;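 note: signal is the median channel fluorescence of bead-bound GFP antibody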). Conditions: Protein G beads, DSG3-Fc, scFv-GFP binding, at 10 µM, stronger effect = lower value.
Test [14] concerns Botulinum neurotoxin type F light chain protease (Clostridium botulinum). The test can be described thus: Clostridium botulinum type F light chain protease inhibitors, microsphere substrate cleavage, validation (AID 588459). The following applies: multiplex microsphere protease substrate cleavage assay, flow cytometry; at 10 µM; stronger effect = higher value.
Test [15] addresses Botulinum neurotoxin type A (Clostridium botulinum) (UniProt P0DPI0). The test can be described thus: BoNT/A light chain protease inhibitors, biochemical, multiplex microsphere flow cytometry, validation set (AID 588460). Conditions: at 10 µM, stronger effect = higher value.
The target of test [16] is Lethal factor (Bacillus anthracis) (UniProt P15917). The test can be described thus: Bacillus anthracis lethal factor inhibition, microsphere flow cytometry protease assay, validation at 10 µM (AID 588461). The following applies: multiplex microsphere protease cleavage assay, stronger effect = higher value.
Test [17] can be described thus: Nile Red efflux blockade in pump-expressing yeast – validation compound set, multiplex, phenotypic, pilot screen (AID 588506;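 active = efflux inhibition above 0.42, the validation set average plus 4 SD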;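 note: Nile Red retained in cells so higher fluorescence means more efflux inhibition; 0 = negative control wells and 1 = enniatin B 25 µM full block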). The following applies: S. cerevisiae pump-expressing triplex, Nile Red efflux flow cytometry; at 10 µM; stronger effect = higher value.
Test [18] addresses ATP-binding cassette sub-family B member 6 (Homo sapiens) (UniProt Q9NP58). Kind of test: blockers of ABCB6-driven porphyrin uptake – K562-ABCB6 cells, flow cytometry, validation set, pilot screen (AID 588550;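 active = inhibition above the screen-wide mean plus 3 SD, about 51%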;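 note: 0% = DMSO wells and 100% = benzethonium chloride 70 µM positive control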). Conditions: K562-ABCB6 porphyrin accumulation, 1 h, at 10 µM, stronger effect = higher value.
Test [19] in a line: AML differentiation inducers, ER-HoxA9 marrow cells – cell-based, GFP/MAC1 double positive, flow cytometry, validation set, primary screen (AID 588685;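 active = differentiation response of at least 50%, scaled between solvent and reference control, from cells with both markers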;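 note: compound exposure lasts four days before antibody staining and flow analysis; 0% = DMSO wells and 100% = 5 µM fulvestrant positive control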). The following applies: stronger effect = higher value.

Chain of Lethal factor (Bacillus anthracis) (P15917 whole entry, looked up): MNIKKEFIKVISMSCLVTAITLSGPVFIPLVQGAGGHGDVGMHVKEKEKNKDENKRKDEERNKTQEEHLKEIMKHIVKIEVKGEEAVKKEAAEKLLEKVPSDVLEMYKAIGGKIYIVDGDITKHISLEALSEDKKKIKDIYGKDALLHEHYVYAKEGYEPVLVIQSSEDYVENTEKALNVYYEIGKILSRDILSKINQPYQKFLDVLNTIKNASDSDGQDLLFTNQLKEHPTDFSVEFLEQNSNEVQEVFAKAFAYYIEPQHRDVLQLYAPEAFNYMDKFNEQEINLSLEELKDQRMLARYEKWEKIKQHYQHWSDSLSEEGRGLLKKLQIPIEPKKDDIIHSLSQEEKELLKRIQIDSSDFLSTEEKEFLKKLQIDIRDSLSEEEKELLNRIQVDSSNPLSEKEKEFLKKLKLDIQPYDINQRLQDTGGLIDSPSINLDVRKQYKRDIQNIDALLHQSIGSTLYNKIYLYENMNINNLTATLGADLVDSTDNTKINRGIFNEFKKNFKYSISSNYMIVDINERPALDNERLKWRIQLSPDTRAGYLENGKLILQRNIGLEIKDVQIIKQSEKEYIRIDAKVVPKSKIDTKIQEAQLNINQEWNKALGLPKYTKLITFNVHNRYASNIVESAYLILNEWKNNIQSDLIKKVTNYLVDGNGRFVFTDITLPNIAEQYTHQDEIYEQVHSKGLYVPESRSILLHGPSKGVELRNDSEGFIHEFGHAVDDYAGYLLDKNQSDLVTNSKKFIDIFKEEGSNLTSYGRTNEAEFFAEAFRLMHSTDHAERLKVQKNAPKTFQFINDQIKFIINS
Chain of Beta-2 adrenergic receptor (Homo sapiens) (P07550 whole entry, looked up): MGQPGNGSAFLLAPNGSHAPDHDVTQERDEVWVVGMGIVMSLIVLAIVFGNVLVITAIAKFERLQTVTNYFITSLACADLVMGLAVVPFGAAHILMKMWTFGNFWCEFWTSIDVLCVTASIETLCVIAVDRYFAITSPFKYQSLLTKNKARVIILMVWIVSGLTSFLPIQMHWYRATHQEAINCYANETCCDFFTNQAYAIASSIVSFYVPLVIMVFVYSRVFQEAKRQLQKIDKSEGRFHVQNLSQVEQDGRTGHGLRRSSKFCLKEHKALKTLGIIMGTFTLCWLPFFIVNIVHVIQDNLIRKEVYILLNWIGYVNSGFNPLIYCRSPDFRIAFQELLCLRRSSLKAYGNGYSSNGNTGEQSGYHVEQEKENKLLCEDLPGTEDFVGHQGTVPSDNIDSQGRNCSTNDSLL
Chain of AP-2 complex subunit beta (Homo sapiens) (P63010 whole entry, looked up, one chain of several): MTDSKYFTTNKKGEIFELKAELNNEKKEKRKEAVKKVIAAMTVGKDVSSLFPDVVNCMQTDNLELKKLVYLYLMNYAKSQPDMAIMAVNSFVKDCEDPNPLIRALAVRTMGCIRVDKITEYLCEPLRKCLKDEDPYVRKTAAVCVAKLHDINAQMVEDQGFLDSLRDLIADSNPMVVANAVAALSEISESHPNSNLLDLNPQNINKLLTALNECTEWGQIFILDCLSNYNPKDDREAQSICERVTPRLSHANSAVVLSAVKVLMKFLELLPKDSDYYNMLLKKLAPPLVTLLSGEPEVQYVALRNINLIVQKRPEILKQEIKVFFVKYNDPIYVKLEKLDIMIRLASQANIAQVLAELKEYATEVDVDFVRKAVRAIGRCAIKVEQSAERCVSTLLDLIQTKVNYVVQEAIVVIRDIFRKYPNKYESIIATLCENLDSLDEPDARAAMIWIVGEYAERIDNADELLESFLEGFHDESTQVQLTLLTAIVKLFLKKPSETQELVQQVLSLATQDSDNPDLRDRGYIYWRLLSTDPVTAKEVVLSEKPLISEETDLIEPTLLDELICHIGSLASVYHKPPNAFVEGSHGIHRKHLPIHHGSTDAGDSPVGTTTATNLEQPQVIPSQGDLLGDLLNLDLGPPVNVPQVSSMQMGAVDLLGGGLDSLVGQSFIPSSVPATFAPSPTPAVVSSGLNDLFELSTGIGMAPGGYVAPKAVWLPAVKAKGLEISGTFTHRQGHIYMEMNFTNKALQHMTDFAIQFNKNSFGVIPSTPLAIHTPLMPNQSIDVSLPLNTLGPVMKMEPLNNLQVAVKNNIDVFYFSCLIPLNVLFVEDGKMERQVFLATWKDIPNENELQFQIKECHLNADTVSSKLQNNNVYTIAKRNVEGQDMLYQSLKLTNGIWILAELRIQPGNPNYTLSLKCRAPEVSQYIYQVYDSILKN
Chain of Integrin beta-1 (Homo sapiens) + Integrin alpha-4 (Homo sapiens) (P05556 whole entry, looked up): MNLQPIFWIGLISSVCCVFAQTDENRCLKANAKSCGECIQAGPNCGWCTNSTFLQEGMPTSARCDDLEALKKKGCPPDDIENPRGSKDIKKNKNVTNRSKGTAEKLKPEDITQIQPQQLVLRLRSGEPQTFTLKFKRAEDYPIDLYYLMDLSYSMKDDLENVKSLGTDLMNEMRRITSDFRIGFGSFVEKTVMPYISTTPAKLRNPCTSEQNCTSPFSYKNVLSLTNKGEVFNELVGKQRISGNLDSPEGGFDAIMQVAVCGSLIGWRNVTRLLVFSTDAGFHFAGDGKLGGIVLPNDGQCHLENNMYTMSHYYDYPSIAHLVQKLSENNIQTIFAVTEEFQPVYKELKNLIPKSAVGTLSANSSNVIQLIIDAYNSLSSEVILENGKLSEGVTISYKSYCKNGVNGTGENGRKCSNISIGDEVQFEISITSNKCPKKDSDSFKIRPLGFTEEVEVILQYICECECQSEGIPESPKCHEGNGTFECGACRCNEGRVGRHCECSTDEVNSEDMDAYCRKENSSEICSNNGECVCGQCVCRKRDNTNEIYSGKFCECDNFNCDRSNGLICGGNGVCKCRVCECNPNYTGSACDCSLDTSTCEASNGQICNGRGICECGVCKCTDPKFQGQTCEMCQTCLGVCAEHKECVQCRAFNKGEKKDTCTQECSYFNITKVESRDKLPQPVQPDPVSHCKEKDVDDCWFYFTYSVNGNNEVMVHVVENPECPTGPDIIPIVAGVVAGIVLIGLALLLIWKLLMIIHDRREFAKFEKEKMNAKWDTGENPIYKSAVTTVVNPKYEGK
Chain of Integrin beta-1 (Homo sapiens) + Integrin alpha-4 (Homo sapiens) (P13612 whole entry, looked up): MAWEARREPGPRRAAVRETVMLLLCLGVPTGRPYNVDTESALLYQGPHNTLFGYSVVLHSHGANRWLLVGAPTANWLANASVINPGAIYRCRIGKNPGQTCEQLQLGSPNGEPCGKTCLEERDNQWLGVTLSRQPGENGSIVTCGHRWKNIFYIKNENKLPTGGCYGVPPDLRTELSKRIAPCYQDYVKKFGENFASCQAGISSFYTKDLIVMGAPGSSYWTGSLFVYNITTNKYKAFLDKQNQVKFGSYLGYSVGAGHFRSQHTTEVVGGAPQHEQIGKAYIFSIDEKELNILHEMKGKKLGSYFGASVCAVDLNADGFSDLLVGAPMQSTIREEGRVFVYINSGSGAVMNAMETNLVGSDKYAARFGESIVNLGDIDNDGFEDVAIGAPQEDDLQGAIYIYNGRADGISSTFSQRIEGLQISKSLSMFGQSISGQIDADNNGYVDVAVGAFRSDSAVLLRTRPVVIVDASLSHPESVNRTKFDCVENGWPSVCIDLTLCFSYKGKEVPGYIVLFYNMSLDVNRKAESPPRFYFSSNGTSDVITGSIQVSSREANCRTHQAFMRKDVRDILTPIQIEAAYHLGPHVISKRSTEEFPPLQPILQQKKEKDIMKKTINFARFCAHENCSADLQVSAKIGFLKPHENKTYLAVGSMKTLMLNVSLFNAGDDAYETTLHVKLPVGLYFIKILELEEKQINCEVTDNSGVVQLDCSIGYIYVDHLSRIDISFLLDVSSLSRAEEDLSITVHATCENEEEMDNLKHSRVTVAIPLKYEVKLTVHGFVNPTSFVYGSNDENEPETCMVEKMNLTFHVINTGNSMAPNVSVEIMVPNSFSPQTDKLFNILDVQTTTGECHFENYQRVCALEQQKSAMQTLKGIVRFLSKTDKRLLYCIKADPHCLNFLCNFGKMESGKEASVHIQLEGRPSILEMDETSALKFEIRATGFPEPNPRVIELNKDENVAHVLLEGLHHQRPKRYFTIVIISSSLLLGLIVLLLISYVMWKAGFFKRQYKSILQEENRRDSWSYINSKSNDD
Chain of ATP-binding cassette sub-family B member 6 (Homo sapiens) (Q9NP58 whole entry, looked up): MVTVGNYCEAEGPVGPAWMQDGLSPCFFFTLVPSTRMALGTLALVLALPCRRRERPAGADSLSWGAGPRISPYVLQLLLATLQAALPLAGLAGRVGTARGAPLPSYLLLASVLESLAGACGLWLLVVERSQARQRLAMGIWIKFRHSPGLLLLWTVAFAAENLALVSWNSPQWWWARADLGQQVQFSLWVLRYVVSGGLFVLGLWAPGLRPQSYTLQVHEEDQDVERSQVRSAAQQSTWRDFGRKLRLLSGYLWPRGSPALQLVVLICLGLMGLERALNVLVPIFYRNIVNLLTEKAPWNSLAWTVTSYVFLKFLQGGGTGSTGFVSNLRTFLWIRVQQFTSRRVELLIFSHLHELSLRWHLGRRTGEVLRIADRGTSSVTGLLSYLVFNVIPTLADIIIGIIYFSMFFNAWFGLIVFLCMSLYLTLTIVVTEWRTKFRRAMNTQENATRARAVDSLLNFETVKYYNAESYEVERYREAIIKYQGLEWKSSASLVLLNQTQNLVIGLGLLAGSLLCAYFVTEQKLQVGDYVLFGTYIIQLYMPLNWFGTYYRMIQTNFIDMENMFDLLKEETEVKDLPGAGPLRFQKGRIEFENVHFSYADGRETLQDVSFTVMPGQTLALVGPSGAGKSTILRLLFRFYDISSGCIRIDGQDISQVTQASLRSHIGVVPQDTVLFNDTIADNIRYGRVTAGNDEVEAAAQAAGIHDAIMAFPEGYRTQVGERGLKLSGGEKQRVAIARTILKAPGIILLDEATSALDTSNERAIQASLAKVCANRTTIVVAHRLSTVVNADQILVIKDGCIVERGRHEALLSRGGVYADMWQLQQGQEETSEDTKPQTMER

In the case of `CCC1(c2ccccc2)C(=O)N(COC)C(=O)N(COC)C1=O`, the percent of DMSO control GFP in test [1] was 102% (inactive). Further, the figures for the GFP response vs DMSO in test [2] and in [4] were 102% (inactive) and 112% (inactive), respectively. In addition, the percent response of DMSO control in test [3] was 103% (inactive). The GFP response, % of DMSO in test [5] was 112% (inactive). The double positive events in [6] stood at 62.2%. The vesicle binding response in [6] was 148% (inactive). Further, the inhibition – broadly, the change of the read-out against control, counted positive when it falls – in test [7] was 10.8% (inactive); in [11], 10.8% (inactive); in test [14], 2% (inactive); in [15] it was -0.2% (inactive); in [16] it was 0.4% (inactive); in test [18], 4% (inactive). In addition, in [8], the superoxide response (% of plate) was 109% (inactive). The aptamer binding inhibition in [9] is 2% (inactive). Further, the response was -14.8% (inactive) in [10] and -4.18% (inactive) in test [12]. The binding (% of control) in [13] is 102% (inactive). Moreover, in test [17], the efflux inhibition (fraction of control) was 0.12 (inactive). For the same compound, the differentiation response in test [19] was 3.88% (inactive).
With `COc1ccccc1CN1CCCCC1c1cccnc1` (stereo not given), the percent of DMSO control GFP in test [1] was 104% (inactive). Besides, the GFP response vs DMSO is 99.3% (inactive) in test [2] and 97.3% (inactive) in test [4]. For the same compound, in test [3], the percent response of DMSO control is 106% (inactive). Also, the GFP response, % of DMSO in [5] was 107% (inactive). The double positive events in [6] amounted to 65.8%. In addition, the vesicle binding response in test [6] is 217% (inactive). Besides, the inhibition in [7] is 4.73% (inactive); in test [11], 1.86% (inactive); in test [14], 1.4% (inactive); in test [15] it was -0.8% (inactive); in test [16], 4% (inactive); in [18], 6% (inactive). Besides, the superoxide response (% of plate) in test [8] is 98.9% (inactive). The aptamer binding inhibition in test [9] was 6% (inactive). For the same compound, the results for the response in test [10] and in [12] were -6.83% (inactive) and -0.89% (inactive), respectively. Besides, the binding (% of control) in test [13] is 97.1% (inactive). Further, in test [17], the efflux inhibition (fraction of control) was -0.17 (inactive). Also, the differentiation response in test [19] is 7.09% (inactive).
Take `CC(C)[N+](C)(CCC(C(N)=O)(c1ccccc1)c1ccccc1)C(C)C`: the percent of DMSO control GFP in [1] was 105% (inactive). Also, the GFP response vs DMSO is 107% (inactive) in [2] and 99.1% (inactive) in test [4]. The percent response of DMSO control in test [3] is 107% (inactive). Further, in [5], the GFP response, % of DMSO is 106% (inactive). The compound further showed a double positive events in [6] of 61.6%. For the same compound, the vesicle binding response in test [6] was 144% (inactive). Also, the inhibition in test [7] is 5.61% (inactive); in test [11] it was -5.08% (inactive); in test [14] it was -5% (inactive); in test [15] it was -2.6% (inactive); in test [16], -9.4% (inactive); in test [18], 21% (inactive). Moreover, the superoxide response (% of plate) in test [8] was 110% (inactive). In addition, in [9], the aptamer binding inhibition is 2% (inactive). Besides, the figures for the response in test [10] and in test [12] were 9.5% (inactive) and 0.78% (inactive), respectively. Moreover, the binding (% of control) in [13] was 101% (inactive). Also, the efflux inhibition (fraction of control) in test [17] was -0.61 (inactive). Further, the differentiation response in test [19] is -8.96% (inactive).
For `C=C1CC[C@@]2(O)[C@H]3Cc4ccc(O)c5c4[C@@]2(CCN3CC2CC2)[C@H]1O5`, in test [1], the percent of DMSO control GFP is 107% (inactive). Besides, the values for the GFP response vs DMSO in [2] and in [4] were 95.1% (inactive) and 90.1% (inactive), respectively. For the same compound, in [3], the percent response of DMSO control was 109% (inactive). In addition, the GFP response, % of DMSO in test [5] is 102% (inactive). In addition, the double positive events in test [6] is 64.3%. Besides, in test [6], the vesicle binding response was 1650% (inactive). Besides, the inhibition was 14.1% (inactive) in test [7]; -7.26% (inactive) in test [11]; 2.7% (inactive) in test [14]; -0.2% (inactive) in test [15]; 8.1% (inactive) in [16]; 13% (inactive) in test [18]. For the same compound, the superoxide response (% of plate) in test [8] is 98.9% (inactive). In addition, the aptamer binding inhibition in [9] was -2% (inactive). Besides, the response in test [10] was -8.78% (inactive); in test [12], 5.8% (inactive). Further, the binding (% of control) in test [13] is 99% (inactive). Besides, in [17], the efflux inhibition (fraction of control) was -0.26 (inactive). The differentiation response in test [19] was 10% (inactive).
